# Most compounds without a hit are left out; they make up all but 1% or so of the library.
# EBV gp42 inh: Epstein-Barr virus gp42 inhibitors, primary screen, biochemical, uHTS, fluorescence polarization; Fluorescence polarization binding assay, mP read-out; inhibition, % (tested at 21.74 µM); hit rate 0.42% among 220,000; AID 1085, 2008; in the data active means inhibition above about 50%
# Target sequence (Q1HVG2 whole entry, looked up): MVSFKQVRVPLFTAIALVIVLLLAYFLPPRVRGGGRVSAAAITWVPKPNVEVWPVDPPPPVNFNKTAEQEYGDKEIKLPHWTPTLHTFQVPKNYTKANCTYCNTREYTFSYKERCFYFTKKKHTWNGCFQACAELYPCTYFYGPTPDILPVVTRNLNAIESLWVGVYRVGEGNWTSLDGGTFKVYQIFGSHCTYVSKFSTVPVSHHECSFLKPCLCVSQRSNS
# MEX-5 binding: MEX-5 zinc finger RNA-binding disruptors – biochemical, C. elegans, fluorescence polarization, MLPCN library, primary screen. activity score (negative = inhibition of binding), % at 10 µM. MEX-5/FITC-TCR2 RNA binding; hits give low values. Zinc finger protein mex-5 (Caenorhabditis elegans), Q9XUB2. AID 1832, 2009. hit rate 0.38% among 300,000;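 active means inhibition past about -25% in most replicates, and total fluorescence under double the plate's negative control median, limit read from the data; inconclusive means replicates evenly split on the limit, or fluorescence at least double controls; inactive means too little inhibition in most replicates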
# ZTA DNA inh: ZTA (EBV) inhibition in EBNA-1 counter-screen; inhibition, % at 11 µM; P03206; hit rate 0.15% among 320,000; ZTA-DNA binding, fluorescence polarization; in the data active means inhibition above about 33%
# Target sequence (P03206 whole entry, looked up): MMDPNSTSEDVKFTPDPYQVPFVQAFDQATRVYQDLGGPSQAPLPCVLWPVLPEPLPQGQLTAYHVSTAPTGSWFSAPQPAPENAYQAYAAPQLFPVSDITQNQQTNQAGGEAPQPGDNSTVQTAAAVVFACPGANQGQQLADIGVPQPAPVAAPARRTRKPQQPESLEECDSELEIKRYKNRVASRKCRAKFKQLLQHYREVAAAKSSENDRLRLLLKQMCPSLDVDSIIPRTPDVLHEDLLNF
# EBNA-1 inhibitor: EBNA-1 DNA-binding inhibitors, primary screen, biochemical, fluorescence polarization. inhibition, % at 14.8 µM. hit rate 0.34% among 300,000. AID 1950, 2009; in the data active means inhibition above about 28%
# Numbers stand for hits; i = inactive; ? = inconclusive; nt = not tested or not shown; + = active, no number.
SMILES,EBV gp42 inh,MEX-5 binding,ZTA DNA inh,EBNA-1 inhibitor
O=C(Cn1cc2c(n1)CCCC2)NCc1ccccn1,53,i,i,i
COc1cc(/C=N/c2oc(-c3ccccc3)cc2C#N)ccc1O,57,?,i,i
CN1C(=O)c2ccccc2NC(=O)[C@]12O[C@@H]2c1cccc(O)c1,i,-44,i,i
O=C(O)c1ccccc1NS(=O)(=O)c1cccc(-n2sc3ccccc3c2=O)c1,nt,-50,i,i
Cc1ccc(N)cc1O,nt,nt,i,nt
COc1ccc(NS(=O)(=O)c2ccc(Cl)s2)cn1,57,i,i,i
CC(C)CN1C(=O)c2ccc(NC(=O)c3cccs3)cc2C1=O,i,i,i,i
CCC(=O)c1ccc(N2CCN(C(=O)c3cccs3)CC2)c(F)c1,nt,i,i,i
COc1cc2c3nnc(-c4ccccc4)c-3cn(Cc3ccccc3F)c2cc1OC,i,-58.9,i,i
Cn1c(O)c(C=Nc2ccc(N3CCOCC3)cc2)c(=O)n(C)c1=S,112,-27,nt,nt
Cc1ccc(-n2nnnc2SCC(=O)c2cc(C)n(CC3CCCO3)c2C)cc1 (stereo not given),i,i,i,101
Oc1ccc(/C=N/NC(=S)Nc2cccnc2)c(O)c1O,i,-43,nt,nt
CC(C)C(=O)Nc1sc2c(c1C(N)=O)CCN(Cc1ccccc1)C2,nt,i,i,i
COc1ccc(Cl)cc1NC(=O)C/C(C)=N/NC(=O)COc1ccc(C)cc1,nt,i,i,i
CSCC(C)N1CCC(n2nccc2NC(=O)CCc2ccccc2)CC1 (stereo not given),nt,i,nt,nt
O=C(NNC(=O)c1sccc1-n1cccc1)c1ccccc1,i,i,i,i
Cc1cccc(C(=O)Nc2sc3c(c2C(=O)O)CCCC3)c1,nt,i,i,i
C/C(=N\Nc1nccnc1Cl)c1ccc(O)c(C)c1,nt,i,i,i
Fc1ccc(C2CC(c3ccco3)=NN2c2ccccc2)cc1 (stereo not given),i,i,i,i
COc1cccc(NC(=O)COC(=O)CCn2c(C)csc2=O)c1,nt,i,i,i
CCCN1CC=C2C(C#N)=C(N)C(C#N)(C#N)C(c3cccc(OC)c3OC)C2C1 (stereo not given),75,-67,i,i
COc1ccc(/C=C2/CCCC(C(=O)C(F)(F)F)=C2O)cc1OC,i,i,i,i
O=C(NNS(=O)(=O)c1ccc([N+](=O)[O-])cc1)C(=O)Nc1cccc(C(=O)O)c1,nt,-75,i,i
COc1ccc(OC)c(N=Cc2c(O)c3ccccc3oc2=O)c1,nt,-29,i,i
Cc1ccc2c(c1)nnn2C1CCN(S(=O)(=O)c2ccc(C(=O)N(C)C)cc2)CC1,i,i,i,i
SMILES,EBV gp42 inh,MEX-5 binding,ZTA DNA inh,EBNA-1 inhibitor
CC1=Nc2ccccc2/C1=C\c1sc(Nc2ccc(C)cc2)nc1O,i,i,i,i
COc1ccc(OC)c(-c2c3cc(O)c(=O)cc-3oc3cc(O)c(O)cc23)c1,168,nt,i,i
COc1ccc(-c2nnc(-c3ccc(N(C)C)cc3)o2)cc1,i,i,i,i
C=CCN1C(=O)/C(=C/c2ccc(OCC(=O)O)cc2)S/C1=N/c1nccs1,i,i,i,i
OCc1ccccc1OCCCOc1cccc2cccnc12,nt,i,i,i
O=C(NNC(=O)c1ccc2ccccc2c1O)c1ccccc1Cl,i,-55.6,i,i
Cc1ccc2nc(NC(=O)CSCC(=O)OCC(=O)c3ccc(Br)cc3)sc2c1,i,i,i,30
Cc1cc(OCC(O)CN2CCc3ccccc3C2)ccc1Cl (stereo not given),nt,i,i,i
NC1=NC(c2cccc(Cl)c2)N(CCc2ccc(F)cc2)C(N)=N1 (stereo not given),nt,i,i,i
O=C(NN1C(=O)c2ccccc2NC1c1ccccn1)c1ccc([N+](=O)[O-])cc1 (stereo not given),i,-44,i,i
Cc1ccc2nc(/C(C#N)=C\c3ccc(Oc4ccc(C(F)(F)F)cc4[N+](=O)[O-])cc3)[nH]c2c1,i,i,i,i
COC(=O)CSc1nc(C)cc(C(F)(F)F)c1C#N,i,i,i,i
O=C1N=C(N2C=CC(=C3C=CNC=C3)C=C2)/C(=C/N=NC(=O)c2ccccc2O)S1,nt,-46,i,i
O=c1ccc2cc3c4c(c2o1)CCCN4CCC3,129,?,i,i
COc1ccc(N=Nc2nc3ccc(Br)cc3n2C)cc1,51,-50,i,i
O=C1c2cccc3cccc(c23)C(=O)N1Cc1cccnc1,i,i,i,i
COC(=O)C1=COC(C)C2CN3CCc4c([nH]c5cc(OC)c(OC)cc45)C3CC12 (stereo not given),74,-35,i,i
Cc1cc(C)c(/C([O-])=C(/C(=S)Nc2ccc(SC(F)F)cc2)[n+]2ccccc2)cc1C,i,i,i,i
Cc1c2ccccc2nc2c(F)c(NCCO)c(F)c(F)c12,187,-31,i,i
CC(=O)Nc1cccc(Oc2nc(-c3ccccn3)nc3ccccc23)c1,i,-34.7,i,i
COc1ccccc1C(=O)Nc1ccnn1C1CCN(C)CC1,nt,nt,i,i
CCc1ccc(C(=O)NNC(=O)c2ccc(=O)n(C)n2)cc1,nt,-30,i,i
Cc1nn(-c2ccccc2)c(N2CCCC2)c1/C=N/NC(=O)c1ccccc1O,i,i,i,i
COC(=O)C1=NN(C(=O)c2ccc(C)cc2)C(O)(c2ccc(Cl)cc2)C1 (stereo not given),i,-40,i,i
CCCCN1C(=O)/C(=C/C=C2\N(C)c3ccccc3C2(C)C)SC1=S,+,nt,i,i
SMILES,EBV gp42 inh,MEX-5 binding,ZTA DNA inh,EBNA-1 inhibitor
CN(C)c1ccnc2sc(C(=O)c3ccc(Br)cc3)c(N)c12,73,i,i,i
CCc1noc(C)c1C(=O)OCC(=O)Nc1nc(-c2ccc(F)c(F)c2)cs1,nt,nt,i,nt
CCOc1cc(CNc2ccc(N(C)C)cc2)cc(Br)c1OCC(=O)NC(C)(C)C,i,i,+,+
O=C(NCC1OCCc2ccccc21)c1ccc(NC(=O)c2cccc(Br)c2)cc1 (stereo not given),i,i,i,30
CCOC(=O)Cc1csc(NC(=O)CSc2nc3sc(C(=O)O)c(C)c3c(=O)[nH]2)n1,i,i,i,i
Cc1cc(/C=N/NC(N)=S)c(O)c(/C=N/NC(N)=S)c1,147,i,i,i
COc1ccc(OC)c(C2C3CN(C(C)C)CC=C3C(C#N)=C(N)C2(C#N)C#N)c1 (stereo not given),i,-38,i,i
N#CC1=C(N)C2=C(N3CCCCC3)CCCC2C1(C#N)C#N (stereo not given),i,-44,i,i
COc1cccc(OC)c1OCc1cc(C2C3CCCC=C3C(C#N)=C(N)C2(C#N)C#N)c(C)cc1C (stereo not given),i,i,i,i
O=C(Cn1c(=O)cnc2ccccc21)Nc1cccc(S(=O)(=O)N2CCCCC2)c1,nt,nt,i,nt
COc1ncnc2c1NC1=C(S2)C(=NCCC(=O)O)CC(C)(C)C1,140,-52,i,i
